Assay [1] concerns the target Casein kinase I isoform gamma-2 (Homo sapiens) (UniProt P78368). The conditions noted are these: at 1 µM.
The target in assay [2] is Casein kinase I isoform gamma-3 (Homo sapiens) (UniProt Q9Y6M4). The following applies: at 0.1 µM.
Assay [3] shares this target. The following applies: at 1 µM.
Assay [4] has as its target Cyclin-dependent kinase 1 (Homo sapiens) (UniProt P06493). The conditions noted are these: at 0.1 µM.
Assay [5] shares this target. The following applies: at 1 µM.
For assay [6], the target named is Cyclin-dependent kinase 2 (Homo sapiens) (UniProt P24941). The conditions noted are these: at 0.1 µM.
For assay [7] the target is unchanged. The conditions noted are these: at 1 µM.
For assay [8] the target is unchanged. The following applies: at 0.1 µM. This is another data set of the same source.
The target is the same in assay [9]. The following applies: at 1 µM. This is another data set of the same source.
The target in assay [10] is T1, CDK3/Cyclin E (Homo sapiens) (UniProt P24864+Q00526). The conditions noted are these: at 0.1 µM.
For assay [11], the target named is T1, CDK3/Cyclin E (Homo sapiens). The conditions noted are these: at 1 µM.
In assay [12] the target is Cyclin-dependent kinase 4 (Homo sapiens) (UniProt P11802). The following applies: at 0.1 µM.
For assay [13] the target is unchanged. The following applies: at 1 µM.
Assay [14] deals with Cyclin-dependent kinase 5 (Homo sapiens) (UniProt Q00535). The conditions noted are these: at 0.1 µM.
Assay [15] has the same target. The conditions noted are these: at 1 µM.
The target of assay [16] is Cyclin-dependent kinase 6 (Homo sapiens) (UniProt Q00534). The following applies: at 0.1 µM.
The target is the same in assay [17]. The conditions noted are these: at 1 µM.
Assay [18] has as its target Dual specificity protein kinase CLK2 (Homo sapiens) (UniProt P49760). The conditions noted are these: at 0.1 µM.
Assay [19] has the same target. The conditions noted are these: at 1 µM.
For assay [20], the target named is Dual specificity protein kinase CLK3 (Homo sapiens) (UniProt P49761). The conditions noted are these: at 0.1 µM.

Among the data in ChEMBL document CHEMBL1961873, “Compounds: GSK PKIS; Assays: Nanosyn kinase panel” (2012) are inhibition values, retold here.

Cyclin-dependent kinase 6 (Homo sapiens), sequence (Q00534 whole entry): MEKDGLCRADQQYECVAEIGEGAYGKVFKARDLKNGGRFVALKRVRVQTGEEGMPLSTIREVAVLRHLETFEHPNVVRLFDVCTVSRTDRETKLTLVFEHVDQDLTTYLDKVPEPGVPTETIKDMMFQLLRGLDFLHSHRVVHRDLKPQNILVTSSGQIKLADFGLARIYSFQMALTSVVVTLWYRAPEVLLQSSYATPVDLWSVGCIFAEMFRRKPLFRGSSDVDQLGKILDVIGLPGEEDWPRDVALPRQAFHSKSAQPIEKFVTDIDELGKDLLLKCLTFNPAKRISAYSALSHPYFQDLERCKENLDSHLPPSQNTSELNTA
Dual specificity protein kinase CLK3 (Homo sapiens), sequence (P49761 whole entry, looked up): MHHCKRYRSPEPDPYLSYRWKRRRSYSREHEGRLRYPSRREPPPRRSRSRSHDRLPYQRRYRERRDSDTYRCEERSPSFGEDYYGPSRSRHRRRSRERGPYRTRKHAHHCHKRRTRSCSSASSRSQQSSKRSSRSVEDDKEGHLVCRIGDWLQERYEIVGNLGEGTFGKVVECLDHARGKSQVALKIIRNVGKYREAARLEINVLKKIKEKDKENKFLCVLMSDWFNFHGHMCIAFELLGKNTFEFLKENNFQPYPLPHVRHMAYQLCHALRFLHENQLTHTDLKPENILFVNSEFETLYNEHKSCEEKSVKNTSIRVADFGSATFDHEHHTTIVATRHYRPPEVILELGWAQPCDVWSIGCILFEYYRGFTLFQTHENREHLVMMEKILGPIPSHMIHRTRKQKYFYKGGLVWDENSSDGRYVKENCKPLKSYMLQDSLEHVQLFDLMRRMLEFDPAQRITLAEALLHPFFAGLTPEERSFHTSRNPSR
Casein kinase I isoform gamma-3 (Homo sapiens), sequence (Q9Y6M4 whole entry, looked up, canonical isoform): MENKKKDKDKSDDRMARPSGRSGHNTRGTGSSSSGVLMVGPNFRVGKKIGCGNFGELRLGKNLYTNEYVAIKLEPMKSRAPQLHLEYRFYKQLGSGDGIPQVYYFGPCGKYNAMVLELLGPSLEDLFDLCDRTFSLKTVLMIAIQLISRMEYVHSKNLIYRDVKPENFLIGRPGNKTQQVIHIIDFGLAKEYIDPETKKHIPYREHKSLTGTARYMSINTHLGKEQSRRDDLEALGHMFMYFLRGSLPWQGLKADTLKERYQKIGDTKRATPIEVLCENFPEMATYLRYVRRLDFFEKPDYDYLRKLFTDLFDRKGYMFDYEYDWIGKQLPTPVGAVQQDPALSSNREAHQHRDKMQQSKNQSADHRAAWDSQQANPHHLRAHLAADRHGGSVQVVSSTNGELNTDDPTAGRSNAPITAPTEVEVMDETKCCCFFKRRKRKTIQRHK
Dual specificity protein kinase CLK2 (Homo sapiens), sequence (P49760 whole entry, looked up): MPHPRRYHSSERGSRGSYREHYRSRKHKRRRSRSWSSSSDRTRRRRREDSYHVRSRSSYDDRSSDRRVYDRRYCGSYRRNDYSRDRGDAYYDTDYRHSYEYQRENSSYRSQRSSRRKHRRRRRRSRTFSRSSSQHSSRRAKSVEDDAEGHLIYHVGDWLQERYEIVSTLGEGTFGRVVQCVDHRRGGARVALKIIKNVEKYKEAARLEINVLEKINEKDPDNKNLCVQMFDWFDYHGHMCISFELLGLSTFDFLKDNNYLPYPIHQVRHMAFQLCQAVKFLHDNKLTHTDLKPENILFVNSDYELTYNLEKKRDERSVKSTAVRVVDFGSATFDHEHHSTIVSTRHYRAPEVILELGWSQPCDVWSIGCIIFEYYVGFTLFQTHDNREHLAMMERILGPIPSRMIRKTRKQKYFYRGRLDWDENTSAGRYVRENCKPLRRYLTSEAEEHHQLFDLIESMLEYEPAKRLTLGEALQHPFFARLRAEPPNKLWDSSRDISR
Cyclin-dependent kinase 1 (Homo sapiens), sequence (P06493 whole entry, looked up): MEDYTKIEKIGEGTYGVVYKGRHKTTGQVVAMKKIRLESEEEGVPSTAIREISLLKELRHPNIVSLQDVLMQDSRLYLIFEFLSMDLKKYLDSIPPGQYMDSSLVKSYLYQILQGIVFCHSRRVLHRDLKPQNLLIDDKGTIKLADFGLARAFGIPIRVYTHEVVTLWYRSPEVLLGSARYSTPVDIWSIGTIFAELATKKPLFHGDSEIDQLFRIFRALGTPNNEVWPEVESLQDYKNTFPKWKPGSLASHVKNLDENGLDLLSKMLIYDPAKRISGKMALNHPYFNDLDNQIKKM
Cyclin-dependent kinase 4 (Homo sapiens), sequence (P11802 whole entry): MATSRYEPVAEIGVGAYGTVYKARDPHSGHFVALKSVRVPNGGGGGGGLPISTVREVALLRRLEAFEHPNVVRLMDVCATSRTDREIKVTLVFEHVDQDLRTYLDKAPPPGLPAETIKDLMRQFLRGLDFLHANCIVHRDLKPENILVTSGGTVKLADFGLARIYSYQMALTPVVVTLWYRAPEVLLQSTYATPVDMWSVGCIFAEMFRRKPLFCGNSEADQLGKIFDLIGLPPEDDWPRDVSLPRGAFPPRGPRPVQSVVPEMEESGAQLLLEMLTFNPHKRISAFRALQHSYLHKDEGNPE
T1 sequence (P24864 whole entry, looked up): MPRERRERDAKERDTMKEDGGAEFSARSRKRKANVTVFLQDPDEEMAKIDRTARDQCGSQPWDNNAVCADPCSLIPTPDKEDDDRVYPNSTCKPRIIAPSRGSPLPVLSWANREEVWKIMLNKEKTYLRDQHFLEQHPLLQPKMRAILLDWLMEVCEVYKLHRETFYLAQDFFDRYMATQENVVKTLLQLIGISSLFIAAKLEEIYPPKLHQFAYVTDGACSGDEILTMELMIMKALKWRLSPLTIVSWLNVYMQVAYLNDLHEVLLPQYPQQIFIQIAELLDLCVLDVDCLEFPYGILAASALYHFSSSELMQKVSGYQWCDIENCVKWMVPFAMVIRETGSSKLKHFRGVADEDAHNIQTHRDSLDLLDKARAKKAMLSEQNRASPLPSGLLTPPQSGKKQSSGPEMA
T1 sequence (Q00526 whole entry, looked up): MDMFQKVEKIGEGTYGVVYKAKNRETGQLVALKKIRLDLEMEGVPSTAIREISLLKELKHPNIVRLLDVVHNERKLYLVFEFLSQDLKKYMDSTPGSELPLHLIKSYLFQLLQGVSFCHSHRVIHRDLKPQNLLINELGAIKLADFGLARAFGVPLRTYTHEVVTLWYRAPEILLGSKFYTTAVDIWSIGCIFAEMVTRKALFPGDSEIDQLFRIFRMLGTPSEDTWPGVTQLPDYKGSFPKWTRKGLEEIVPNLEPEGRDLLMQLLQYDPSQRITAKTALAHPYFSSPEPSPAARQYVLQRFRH
Casein kinase I isoform gamma-2 (Homo sapiens), sequence (P78368 whole entry, looked up, canonical isoform): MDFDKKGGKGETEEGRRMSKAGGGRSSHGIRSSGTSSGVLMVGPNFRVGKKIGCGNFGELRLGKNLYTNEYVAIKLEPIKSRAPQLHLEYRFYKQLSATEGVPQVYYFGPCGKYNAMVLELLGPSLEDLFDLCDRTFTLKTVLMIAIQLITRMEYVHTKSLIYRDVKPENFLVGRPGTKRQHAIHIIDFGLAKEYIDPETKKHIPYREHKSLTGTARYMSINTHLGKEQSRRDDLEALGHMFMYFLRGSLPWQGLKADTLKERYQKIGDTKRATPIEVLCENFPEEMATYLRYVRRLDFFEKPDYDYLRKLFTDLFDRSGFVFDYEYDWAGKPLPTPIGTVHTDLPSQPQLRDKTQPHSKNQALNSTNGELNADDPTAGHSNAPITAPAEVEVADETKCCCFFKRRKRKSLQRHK
Cyclin-dependent kinase 5 (Homo sapiens), sequence (Q00535 whole entry, looked up): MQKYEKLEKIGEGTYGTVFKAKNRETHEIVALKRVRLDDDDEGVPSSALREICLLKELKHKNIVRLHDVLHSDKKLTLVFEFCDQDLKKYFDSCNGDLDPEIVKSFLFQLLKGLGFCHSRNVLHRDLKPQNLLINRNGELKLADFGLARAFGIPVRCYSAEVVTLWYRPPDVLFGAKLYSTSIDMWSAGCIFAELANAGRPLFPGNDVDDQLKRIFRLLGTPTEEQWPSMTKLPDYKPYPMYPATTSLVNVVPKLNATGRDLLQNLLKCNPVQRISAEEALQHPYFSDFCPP

One may read the inhibition as the drop in the measured response relative to a control, in per cent. For the compound `Fc1ccc(-c2nc3n(c2-c2ccncc2)CCS3)cc1`, the inhibition in assay [1] is 4.78%; in assay [2], 0.7%; in [3], 8.82%; in assay [4], -2.26%; in assay [5], -3.55%; in [6] it was -1.04%. For the same compound, the inhibition is 1.08% in [7]; 0.41% in [8]; 0.29% in [9]; 4.27% in assay [10]; -2.73% in assay [11]; -1.97% in assay [12]. The inhibition in assay [13] was -0.8%; in assay [14], -2.49%; in [15], -2.61%; in [16] it was -7.51%; in [17] it was -1.4%; in [18], 1.78%. The inhibition in assay [19] is 0.05%; in [20], -1.51%.
On to `O=C(Nc1ccc(Oc2ccc3[nH]c(NC(=O)c4ccccc4)nc3c2)cc1)Nc1cc(C(F)(F)F)ccc1F`, for which the inhibition is 2.09% in assay [1]; 1.5% in assay [2]; 2.93% in [3]; 0.28% in assay [4]; 3.27% in assay [5]; 0.68% in [6]. Further, the inhibition in [7] was 4.24%; in assay [8] it was 2.28%; in assay [9] it was 4.67%; in [10] it was 1.65%; in [11], -1.42%; in assay [12] it was 3.17%. Further, the inhibition was 4.9% in assay [13]; 0.47% in assay [14]; 3.03% in assay [15]; 2.76% in assay [16]; 4.46% in [17]; 0.71% in [18]. Also, the inhibition in assay [19] was 1.05%; in [20] it was 1.59%.
`COc1ccc2ncn(-c3cc(O[C@H](C)c4ccccc4Cl)c(C(N)=O)s3)c2c1`: the inhibition in assay [1] was 0.41%; in [2], -0.98%; in assay [3], -2.81%; in assay [4] it was -3.45%; in assay [5], -2.45%; in assay [6], -2.63%. The inhibition in [7] is -1.27%; in assay [8] it was -1.28%; in assay [9], 1.93%; in assay [10] it was -2.44%; in assay [11] it was -2.98%; in assay [12] it was -2.27%. The inhibition in [13] was -0.19%; in assay [14], -3.87%; in assay [15], -2.17%; in assay [16], -3.71%; in assay [17], -2.1%; in assay [18], 0.43%. Also, the inhibition in assay [19] is 0.2%; in [20], -2.29%.
As for `NS(=O)(=O)c1ccc(N/N=C2\C(=O)Nc3ccc(C(=O)NCCCn4ccnc4)cc32)cc1`, the inhibition was determined as 9.42% in [1]; 5.52% in assay [2]; 12.9% in assay [3]; 20.5% in assay [4]; 66.7% in assay [5]; 97.4% in [6]. For the same compound, the inhibition in assay [7] was 97.9%; in [8] it was 65%; in assay [9] it was 82.4%; in assay [10], 27.8%; in assay [11] it was 88.6%; in assay [12] it was 16.6%. Further, the inhibition in assay [13] is 57.1%; in assay [14], 33.8%; in assay [15], 72.8%; in assay [16] it was 10%; in assay [17], 57.2%; in assay [18], 15.6%. Moreover, the figures for the inhibition in [19] and in assay [20] were 66.1% and 1.77%, respectively.
Turning to `FC(F)(F)c1cccc(Nc2nccc(-c3cnn4nc(-c5ccccc5)ccc34)n2)c1`, the inhibition is 2.62% in assay [1]; 1.84% in assay [2]; 2.44% in assay [3]; 0.56% in assay [4]; 4.07% in assay [5]; 1.41% in [6]. Further, the inhibition was 13.5% in assay [7]; 3.41% in assay [8]; 26.4% in [9]; -1.25% in assay [10]; 2.5% in assay [11]; 1.39% in assay [12]. Also, the inhibition in [13] stood at 5.84%; in assay [14] it was 0.4%; in assay [15], 3.29%; in assay [16], 0.39%; in [17] it was 2.53%; in [18], 57.2%. Moreover, the inhibition in [19] turned out to be 92.1%; in assay [20] it was 1.66%.
As to `c1ccc(-c2n[nH]cc2-c2ccnc(-c3ccc(OCCN4CCOCC4)cc3)c2)nc1`, the inhibition is -2.28% in assay [1]; -0.5% in assay [2]; 2.07% in assay [3]; 5.08% in assay [4]; 4.83% in [5]; 0.41% in assay [6]. Further, the inhibition in assay [7] was found to be 0.03%; in [8], 4.78%; in assay [9], 4.73%; in assay [10] it was 5.94%; in [11], 3.2%; in assay [12], 5.35%. Besides, the inhibition in assay [13] worked out at 6.08%; in assay [14], 5.7%; in assay [15] it was 4.87%; in assay [16], 1.73%; in assay [17], 4.81%; in assay [18] it was 2.87%. Moreover, the values for the inhibition in assay [19] and in assay [20] were 3.2% and 0.66%, respectively.
Regarding `NS(=O)(=O)c1ccc(N/N=C2\C(=O)Nc3ccc(-c4cnco4)cc32)cc1`, the inhibition in [1] is 0.36%; in [2], -3.27%; in assay [3], 0.29%; in assay [4] it was 32.6%; in assay [5] it was 66.8%; in assay [6], 85.8%. Besides, the inhibition in assay [7] was determined as 94.4%; in assay [8], 67.2%; in assay [9], 74.7%; in assay [10] it was 50%; in assay [11] it was 89.2%; in assay [12], 6.57%. In addition, the inhibition is 42% in assay [13]; 50.2% in assay [14]; 71.8% in assay [15]; 9.49% in assay [16]; 50.3% in assay [17]; 5.36% in assay [18]. Moreover, the inhibition in assay [19] is 35.9%; in [20], -3.12%.
For `Fc1ccc(-c2ncn(CCCN3CCOCC3)c2-c2ccncc2)cc1`, the inhibition was 0.86% in assay [1]; 0% in assay [2]; -0.19% in [3]; 0.43% in assay [4]; 2.72% in [5]; 1.19% in assay [6]. Also, the inhibition turned out to be 0.72% in assay [7]; 2.29% in [8]; 5.92% in assay [9]; 2.27% in assay [10]; 1.42% in assay [11]; 0.02% in assay [12]. Moreover, the inhibition was 5.08% in assay [13]; 1.43% in assay [14]; 3.98% in [15]; -8.34% in assay [16]; -1.04% in assay [17]; 1.11% in assay [18]. In addition, the inhibition in assay [19] was 2.52%; in assay [20] it was -1.43%.
